According to PubChem BioAssay AID1159580 (chemical genetic matrix, 2015):
The campaign covered roughly 5,500 compounds. About 2,000 (36%) were called active. Not shown: some 18% with an inconclusive outcome. No stated cut-off is given here; in the data, active means normalized growth mostly below about 0.91 (no sharp cut-off); inconclusive means no clear call, values can overlap the other calls; inactive means mostly above about 0.92. The list shows a part of the results.

Assay: chemical genetic growth profiling, strain panel (AID 1159580);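 further: tested at 20 µM; growth read once vehicle control cultures reached saturation at 30 °C; 1 = growth at the plate median or of vehicle wells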
Settings: growth OD

Measured: normalized growth

CC1(C)CC(O)C2(C)CCC3(C)C(=CCC4C5(C)CCC(O)C(C)(CO)C5CCC43C)C2C1 (stereo not drawn)
inactive: S. cerevisiae deletion strains, locus YAL021C, strain ccr4, stronger effect = lower value 1.02 | S. cerevisiae deletion strains, locus YAL026C, strain drs2, stronger effect = lower value 1.03 | S. cerevisiae deletion strains, locus YAL030W, strain snc1, stronger effect = lower value 1.02 | S. cerevisiae deletion strains, locus YBL061C, strain skt5, stronger effect = lower value 1.03 | S. cerevisiae deletion strains, locus YBR009C, strain hhf1, stronger effect = lower value 1.02 | S. cerevisiae deletion strains, locus YBR023C, strain chs3, stronger effect = lower value 1.03 | S. cerevisiae deletion strains, locus YBR171W, strain sec66, stronger effect = lower value 1.03 | S. cerevisiae deletion strains, locus YBR231C, strain swc5, stronger effect = lower value 1.03 | S. cerevisiae deletion strains, locus YBR279W, strain paf1, stronger effect = lower value 1.02 | S. cerevisiae deletion strains, locus YCL011C, strain gbp2, stronger effect = lower value 1.03 | S. cerevisiae deletion strains, locus YCL016C, strain dcc1, stronger effect = lower value 1.03 | S. cerevisiae deletion strains, locus YCL061C, strain MRC1, stronger effect = lower value 1.02 | S. cerevisiae deletion strains, locus YCL069W, strain vba3, stronger effect = lower value 1.03 | S. cerevisiae deletion strains, locus YCR088W, strain abp1, stronger effect = lower value 1.03 | S. cerevisiae deletion strains, locus YDL005C, strain med2, stronger effect = lower value 1.03 | S. cerevisiae deletion strains, locus YDL040C, strain nat1, stronger effect = lower value 1.03 | S. cerevisiae deletion strains, locus YDR001C, strain nth1, stronger effect = lower value 1.02 | S. cerevisiae deletion strains, locus YDR069C, strain doa4, stronger effect = lower value 1.04 | S. cerevisiae deletion strains, locus YDR137W, strain rgp1, stronger effect = lower value 0.956 | S. cerevisiae deletion strains, locus YDR159W, strain sac3, stronger effect = lower value 1.04 | S. cerevisiae deletion strains, locus YDR195W, strain ref2 1 | S. cerevisiae deletion strains, locus YDR297W, strain sur2, stronger effect = lower value 1.02 | S. cerevisiae deletion strains, locus YDR334W, strain swr1, stronger effect = lower value 1.03 | S. cerevisiae deletion strains, locus YDR335W, strain msn5, stronger effect = lower value 1.03 | S. cerevisiae deletion strains, locus YDR392W, strain spt3, stronger effect = lower value 1.03 | S. cerevisiae deletion strains, locus YEL003W, strain gim4, stronger effect = lower value 1.02 | S. cerevisiae deletion strains, locus YEL037C, strain rad23, stronger effect = lower value 1.02 | S. cerevisiae deletion strains, locus YEL061C, strain CIN8 (second series), stronger effect = lower value 1.02 | S. cerevisiae deletion strains, locus YER015W, strain faa2, stronger effect = lower value 1.02 | S. cerevisiae deletion strains, locus YER016W, strain bim1, stronger effect = lower value 1.03 | S. cerevisiae deletion strains, locus YER111C, strain swi4, stronger effect = lower value 1.03 | S. cerevisiae deletion strains, locus YER155C, strain BEM2 (second series), stronger effect = lower value 1.04 | S. cerevisiae deletion strains, locus YFR010W, strain ubp6, stronger effect = lower value 1.03 | S. cerevisiae deletion strains, locus YGL167C, strain pmr1, stronger effect = lower value 1.02 | S. cerevisiae deletion strains, locus YGL173C, strain kem1, stronger effect = lower value 1.03 | S. cerevisiae deletion strains, locus YGL227W, strain vid30, stronger effect = lower value 1.03 | S. cerevisiae deletion strains, locus YGL240W, strain doc1, stronger effect = lower value 1.02 | S. cerevisiae deletion strains, locus YGL253W, strain hxk2, stronger effect = lower value 1.03 | S. cerevisiae deletion strains, locus YHR013C, strain ard1, stronger effect = lower value 1.04 | S. cerevisiae deletion strains, locus YHR027C, strain rpn1, stronger effect = lower value 1.02 | S. cerevisiae deletion strains, locus YHR142W, strain chs7, stronger effect = lower value 1.03 | S. cerevisiae deletion strains, locus YJL092W, strain hpr5, stronger effect = lower value 1.03 | S. cerevisiae deletion strains, locus YJL095W, strain BCK1 (second series), stronger effect = lower value 1.04 | S. cerevisiae deletion strains, locus YJL115W, strain asf1, stronger effect = lower value 1.04 | S. cerevisiae deletion strains, locus YJL129C, strain trk1, stronger effect = lower value 1.04 | S. cerevisiae deletion strains, locus YJL154C, strain vps35, stronger effect = lower value 1.02 | S. cerevisiae deletion strains, locus YJL164C, strain tpk1, stronger effect = lower value 1.03 | S. cerevisiae deletion strains, locus YJL166W, strain qcr8, stronger effect = lower value 1.02 | S. cerevisiae deletion strains, locus YJL187C, strain SWE1, stronger effect = lower value 1.02 | S. cerevisiae deletion strains, locus YKL160W, strain elf1, stronger effect = lower value 1.02 | S. cerevisiae deletion strains, locus YKR026C, strain gcn3, stronger effect = lower value 1.04 | S. cerevisiae deletion strains, locus YKR091W, strain srl3, stronger effect = lower value 1.03 | S. cerevisiae deletion strains, locus YLL001W, strain dnm1, stronger effect = lower value 1.03 | S. cerevisiae deletion strains, locus YLL026W, stronger effect = lower value 1.03 | S. cerevisiae deletion strains, locus YLL041C, strain sdh2, stronger effect = lower value 1.03 | S. cerevisiae deletion strains, locus YLR027C, strain aat2, stronger effect = lower value 1.03 | S. cerevisiae deletion strains, locus YLR221C, strain rsa3, stronger effect = lower value 1.02 | S. cerevisiae deletion strains, locus YLR258W, strain gsy2, stronger effect = lower value 1.04 | S. cerevisiae deletion strains, locus YLR262C, strain YPT6 (second series), stronger effect = lower value 0.994 | S. cerevisiae deletion strains, locus YLR320W, strain mms22, stronger effect = lower value 1.04 | S. cerevisiae deletion strains, locus YLR342W, strain FKS1, stronger effect = lower value 1.02 | S. cerevisiae deletion strains, locus YLR357W, strain rsc2, stronger effect = lower value 1.02 | S. cerevisiae deletion strains, locus YLR370C, strain arc18, stronger effect = lower value 1.03 | S. cerevisiae deletion strains, locus YLR384C, strain iki3, stronger effect = lower value 1.03 | S. cerevisiae deletion strains, locus YML120C, strain ndi1, stronger effect = lower value 1.04 | S. cerevisiae deletion strains, locus YMR058W, strain fet3, stronger effect = lower value 1.02 | S. cerevisiae deletion strains, locus YMR125W, strain sto1, stronger effect = lower value 1.04 | S. cerevisiae deletion strains, locus YMR129W, stronger effect = lower value 1.02 | S. cerevisiae deletion strains, locus YMR205C, strain PFK2, stronger effect = lower value 1.03 | S. cerevisiae deletion strains, locus YMR231W, strain pep5, stronger effect = lower value 1.03 | S. cerevisiae deletion strains, locus YNL071W, strain lat1, stronger effect = lower value 1.02 | S. cerevisiae deletion strains, locus YNL209W, strain ssb2, stronger effect = lower value 1.03 | S. cerevisiae deletion strains, locus YNL248C, strain rpa49, stronger effect = lower value 1.02 | S. cerevisiae deletion strains, locus YNL322C, strain KRE1 (second series), stronger effect = lower value 1.02 | S. cerevisiae deletion strains, locus YNR049C, strain mso1, stronger effect = lower value 1.04 | S. cerevisiae deletion strains, locus YOR001W, strain rrp6, stronger effect = lower value 1.04 | S. cerevisiae deletion strains, locus YOR070C, strain gyp1, stronger effect = lower value 1.03 | S. cerevisiae deletion strains, locus YOR080W, strain dia2, stronger effect = lower value 1.03 | S. cerevisiae deletion strains, locus YOR083W, strain WHI5, stronger effect = lower value 1.02 | S. cerevisiae deletion strains, locus YOR106W, strain vam3, stronger effect = lower value 1.03 | S. cerevisiae deletion strains, locus YOR265W, strain rbl2, stronger effect = lower value 1.03 | S. cerevisiae deletion strains, locus YOR270C, strain vph1, stronger effect = lower value 1.03 | S. cerevisiae deletion strains, locus YOR290C, strain snf2, stronger effect = lower value 1.03 | S. cerevisiae deletion strains, locus YPL051W, strain arl3, stronger effect = lower value 1.02 | S. cerevisiae deletion strains, locus YPL078C, strain atp4, stronger effect = lower value 1.03 | S. cerevisiae deletion strains, locus YPL106C, strain sse1, stronger effect = lower value 1.05 | S. cerevisiae deletion strains, locus YPL240C, strain hsp82, stronger effect = lower value 1.03

CC(=O)OC1CC(OC(C)=O)C2(C)C(CC(OC(C)=O)C3(C)C4=CC(=O)OC(=O)C4(C)CCC32)C1(C)C (stereo not drawn)
inactive: S. cerevisiae deletion strains, locus YBR021W, strain FUR4, stronger effect = lower value 1.01 | S. cerevisiae deletion strains, locus YBR229C, strain ROT2, stronger effect = lower value 1 | S. cerevisiae deletion strains, locus YCL029C, strain bik1, stronger effect = lower value 1 | S. cerevisiae deletion strains, locus YDL035C, strain GPR1, stronger effect = lower value 1.01 | S. cerevisiae deletion strains, locus YDL074C, strain BRE1, stronger effect = lower value 1.02 | S. cerevisiae deletion strains, locus YDL101C, strain DUN1, stronger effect = lower value 1.02 | S. cerevisiae deletion strains, locus YDL134C, strain PPH21, stronger effect = lower value 1.02 | S. cerevisiae deletion strains, locus YDL185W, strain tfp1, stronger effect = lower value 1.01 | S. cerevisiae deletion strains, locus YDL192W, strain arf1, stronger effect = lower value 0.982 | S. cerevisiae deletion strains, locus YDR101C, strain arx1, stronger effect = lower value 0.996 | S. cerevisiae deletion strains, locus YDR150W, strain NUM1, stronger effect = lower value 1.01 | S. cerevisiae deletion strains, locus YDR162C, strain NBP2, stronger effect = lower value 1.01 | S. cerevisiae deletion strains, locus YDR318W, strain mcm21, stronger effect = lower value 0.99 | S. cerevisiae deletion strains, locus YDR388W, stronger effect = lower value 1.01 | S. cerevisiae deletion strains, locus YDR502C, strain sam2, stronger effect = lower value 1.02 | S. cerevisiae deletion strains, locus YER110C, stronger effect = lower value 1 | S. cerevisiae deletion strains, locus YER155C, strain BEM2, stronger effect = lower value 0.993 | S. cerevisiae deletion strains, locus YER167W, strain BCK2, stronger effect = lower value 0.995 | S. cerevisiae deletion strains, locus YGL078C, strain dbp3, stronger effect = lower value 1.03 | S. cerevisiae deletion strains, locus YGL086W, strain mad1, stronger effect = lower value 0.998 | S. cerevisiae deletion strains, locus YGL248W, strain PDE1, stronger effect = lower value 1.03 | S. cerevisiae deletion strains, locus YGR078C, strain PAC10, stronger effect = lower value 1.04 | S. cerevisiae deletion strains, locus YGR135W, strain pre9, stronger effect = lower value 1.06 | S. cerevisiae deletion strains, locus YGR252W, strain gcn5, stronger effect = lower value 1.03 | S. cerevisiae deletion strains, locus YHR030C, strain SLT2, stronger effect = lower value 0.999 | S. cerevisiae deletion strains, locus YHR079C, strain IRE1 (second series), stronger effect = lower value 1 | S. cerevisiae deletion strains, locus YHR094C, strain hxt1, stronger effect = lower value 1.01 | S. cerevisiae deletion strains, locus YHR129C, strain ARP1, stronger effect = lower value 1.01 | S. cerevisiae deletion strains, locus YHR200W, strain rpn10, stronger effect = lower value 1.01 | S. cerevisiae deletion strains, locus YIL066C, strain RNR3, stronger effect = lower value 0.99 | S. cerevisiae deletion strains, locus YIL073C, strain SPO22, stronger effect = lower value 1.04 | S. cerevisiae deletion strains, locus YIL125W, strain kgd1, stronger effect = lower value 0.993 | S. cerevisiae deletion strains, locus YIR030C, strain dcg1, stronger effect = lower value 0.999 | S. cerevisiae deletion strains, locus YJL095W, strain BCK1, stronger effect = lower value 1.04 | S. cerevisiae deletion strains, locus YJL134W, strain LCB3, stronger effect = lower value 0.997 | S. cerevisiae deletion strains, locus YJL168C, strain set2, stronger effect = lower value 1 | S. cerevisiae deletion strains, locus YJL187C, strain SWE1 (second series), stronger effect = lower value 1.04 | S. cerevisiae deletion strains, locus YJR043C, strain POL32, stronger effect = lower value 0.99 | S. cerevisiae deletion strains, locus YJR075W, strain HOC1, stronger effect = lower value 1.01 | S. cerevisiae deletion strains, locus YKL009W, strain mrt4, stronger effect = lower value 0.992 | S. cerevisiae deletion strains, locus YKL068W, stronger effect = lower value 1.01 | S. cerevisiae deletion strains, locus YKL085W, strain MDH1 (second series), stronger effect = lower value 0.987 | S. cerevisiae deletion strains, locus YKL085W, strain MDH1, stronger effect = lower value 0.987 | S. cerevisiae deletion strains, locus YKL190W, strain CNB1, stronger effect = lower value 1.01 | S. cerevisiae deletion strains, locus YKR001C, strain vps1, stronger effect = lower value 0.987 | S. cerevisiae deletion strains, locus YLR039C, strain RIC1, stronger effect = lower value 1.02 | S. cerevisiae deletion strains, locus YLR058C, strain SHM2, stronger effect = lower value 1.02 | S. cerevisiae deletion strains, locus YLR102C, strain apc9, stronger effect = lower value 1.01 | S. cerevisiae deletion strains, locus YLR262C, strain YPT6, stronger effect = lower value 0.985 | S. cerevisiae deletion strains, locus YLR268W, strain sec22, stronger effect = lower value 0.981 | S. cerevisiae deletion strains, locus YLR330W, strain CHS5, stronger effect = lower value 1 | S. cerevisiae deletion strains, locus YLR371W, strain rom2, stronger effect = lower value 0.987 | S. cerevisiae deletion strains, locus YLR418C, strain cdc73, stronger effect = lower value 1.03 | S. cerevisiae deletion strains, locus YML016C, strain PPZ1, stronger effect = lower value 1.01 | S. cerevisiae deletion strains, locus YML032C, strain rad52, stronger effect = lower value 1 | S. cerevisiae deletion strains, locus YML124C, strain tub3, stronger effect = lower value 0.998 | S. cerevisiae deletion strains, locus YMR078C, strain ctf18, stronger effect = lower value 1 | S. cerevisiae deletion strains, locus YMR223W, strain ubp8, stronger effect = lower value 1 | S. cerevisiae deletion strains, locus YMR307W, strain GAS1, stronger effect = lower value 0.916 | S. cerevisiae deletion strains, locus YNL067W, strain RPL9B, stronger effect = lower value 1.05 | S. cerevisiae deletion strains, locus YNL233W, strain BNI4, stronger effect = lower value 1.02 | S. cerevisiae deletion strains, locus YNL250W, strain rad50, stronger effect = lower value 1.02 | S. cerevisiae deletion strains, locus YNL271C, strain bni1, stronger effect = lower value 1.01 | S. cerevisiae deletion strains, locus YNL298W, strain CLA4, stronger effect = lower value 1.01 | S. cerevisiae deletion strains, locus YNL307C, strain MCK1, stronger effect = lower value 1.02 | S. cerevisiae deletion strains, locus YNR052C, strain pop2, stronger effect = lower value 1.03 | S. cerevisiae deletion strains, locus YOL006C, strain TOP1, stronger effect = lower value 0.98 | S. cerevisiae deletion strains, locus YOL012C, strain htz1 0.765 | S. cerevisiae deletion strains, locus YOL147C, strain pex11, stronger effect = lower value 1 | S. cerevisiae deletion strains, locus YOR061W, strain CKA2, stronger effect = lower value 0.994 | S. cerevisiae deletion strains, locus YOR069W, strain VPS5, stronger effect = lower value 1.01 | S. cerevisiae deletion strains, locus YOR136W, strain idh2, stronger effect = lower value 1.01 | S. cerevisiae deletion strains, locus YOR144C, strain elg1, stronger effect = lower value 0.996 | S. cerevisiae deletion strains, locus YOR184W, strain ser1, stronger effect = lower value 0.978 | S. cerevisiae deletion strains, locus YOR316C, strain cot1, stronger effect = lower value 1.01 | S. cerevisiae deletion strains, locus YPR119W, strain clb2, stronger effect = lower value 1.01 | S. cerevisiae deletion strains, locus YPR141C, strain kar3, stronger effect = lower value 1.01 | S. cerevisiae deletion strains, locus YPR163C, strain tif3, stronger effect = lower value 1.02 | S. cerevisiae deletion strains, locus YPR167C, strain met16, stronger effect = lower value 1.01 | S. cerevisiae deletion strains, strain wtn01, stronger effect = lower value 0.975 | S. cerevisiae strains, strain wild type, stronger effect = lower value 1
